Values joined by “and” are separate entries in the source; they are usually repeats but may differ in a detail not shown here. Equal entries are not always repeated. Inconclusive results are not listed. A structure can be active in one record and inactive in another. Active and inactive are the calls of the source. Calls follow the shape of the dose curve; as a rule, active = well fitted curve in the direction sought with a large enough effect in the repeat runs; inconclusive = weak or mixed curves; inactive = no such curve, though single readings can be large; an effect the other way counts as inactive or inconclusive.
Tests used:
[1] = qHTS RealTime-Glo MT Cell Viability Assay in HepG2 cells - 40 hour (AID 1224870); also: nearly all actives have a fitted effect of over 50% in size
Summary of the method: (§1)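 HepG2 cells mixed with RealTime-Glo MT reagents (NanoLuc plus cell-permeant prosubstrate) were seeded at 600 cells/well, incubated 5 h at 37 C/5% CO2, then pinned with compounds in DMSO; nonlytic luminescence tracked viability during 40 h treatment.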

[2] = A CellTox Green Cytotoxicity Assay to monitor cytotoxicity in HEK293 cells - 40 hour (AID 1224871); also: nearly all actives have a fitted effect of over 45% in size; also: potency is read from the fitted curve at half-maximal effect
Summary of the method: (§2)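 Seeding of HEK293 cells together with cytotoxicity dye preceded a 5 h incubation at 37 C/5% CO2. Test compounds in DMSO were then added and fluorescence monitored across 40 h.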

[3] = qHTS RealTime-Glo MT Cell Viability Assay in HEK293 cells - 16 hour (AID 1224872); also: nearly all actives have a fitted effect of over 50% in size; also: potency is read from the fitted curve at half-maximal effect
Summary of the method: (§3)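 Reads taken at 0, 8, 16, 24, 32 and 40 h from the same wells. HEK293 cells (600/well) carried RealTime-Glo reagents from seeding, with compound added after a 5 h settle at 37 C.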

[4] = qHTS RealTime-Glo MT Cell Viability Assay in HepG2 cells - 8 hour (AID 1224873); also: nearly all actives have a fitted effect of over 55% in size
Summary of the method: as §1

[5] = qHTS RealTime-Glo MT Cell Viability Assay in HEK293 cells - 40 hour (AID 1224874); conditions: RealTime-Glo luminescence; max response: stronger effect = lower value; also: nearly all actives have a fitted effect of over 50% in size; also: potency is read from the fitted curve at half-maximal effect
Summary of the method: (§4)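 Tox21 screen in HEK293 using RealTime-Glo MT chemistry, with cells and reagent co-dispensed. Luminescence proportional to viable cell number was captured at intervals during 40 h compound exposure at 37 C.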

[6] = A CellTox Green Cytotoxicity Assay to monitor cytotoxicity in HEK293 cells - 24 hour (AID 1224875); also: nearly all actives have a fitted effect of over 45% in size; also: potency is read from the fitted curve at half-maximal effect
Summary of the method: as §2

[7] = qHTS RealTime-Glo MT Cell Viability Assay in HepG2 cells - 32 hour (AID 1224877); also: nearly all actives have a fitted effect of over 55% in size
Summary of the method: (§5)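 HepG2 suspension premixed with RealTime-Glo reagents is plated at 600 cells per well and left 5 h at 37 C/5% CO2. Compounds in DMSO then go in, and bioluminescence reflecting viable cell number is recorded over 40 h.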

[8] = A CellTox Green Cytotoxicity Assay to monitor cytotoxicity in HepG2 cells - 24 hour (AID 1224878); also: nearly all actives have a fitted effect of over 45% in size; also: potency is read from the fitted curve at half-maximal effect
Summary of the method: (§6)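 Nonlytic assay: viable cells exclude the dye, so fluorescence scales with cell death. HepG2 at 600 cells/well, compounds added after 5 h, signal read across 40 h.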

[9] = A CellTox Green Cytotoxicity Assay to monitor cytotoxicity in HepG2 cells - 40 hour (AID 1224879); also: nearly all actives have a fitted effect of over 40% in size; also: potency is read from the fitted curve at half-maximal effect
Summary of the method: as §6

[10] = qHTS RealTime-Glo MT Cell Viability Assay in HEK293 cells - 0 hour (AID 1224880); also: top concentration of the series differs between compounds; nearly all actives have a fitted effect of over 45% in size
Summary of the method: as §4

[11] = A CellTox Green Cytotoxicity Assay to monitor cytotoxicity in HEK293 cells - 32 hour (AID 1224881); also: nearly all actives have a fitted effect of over 40% in size; also: potency is read from the fitted curve at half-maximal effect
Summary of the method: as §2

[12] = A CellTox Green Cytotoxicity Assay to monitor cytotoxicity in HepG2 cells - 0 hour (AID 1224882); also: nearly all actives have a fitted effect of over 35% in size
Summary of the method: as §6

[13] = A CellTox Green Cytotoxicity Assay to monitor cytotoxicity in HepG2 cells - 32 hour (AID 1224883); also: nearly all actives have a fitted effect of over 50% in size; also: potency is read from the fitted curve at half-maximal effect
Summary of the method: as §6

[14] = A CellTox Green Cytotoxicity Assay to monitor cytotoxicity in HEK293 cells - 8 hour (AID 1224884); also: nearly all actives have a fitted effect of over 35% in size
Summary of the method: as §2

[15] = qHTS RealTime-Glo MT Cell Viability Assay in HepG2 cells - 16 hour (AID 1224885); also: nearly all actives have a fitted effect of over 50% in size
Summary of the method: as §5

[16] = qHTS RealTime-Glo MT Cell Viability Assay in HEK293 cells - 24 hour (AID 1224886); also: nearly all actives have a fitted effect of over 50% in size; also: potency is read from the fitted curve at half-maximal effect
Summary of the method: as §3

[17] = qHTS RealTime-Glo MT Cell Viability Assay in HEK293 cells - 8 hour (AID 1224887); also: nearly all actives have a fitted effect of over 50% in size; also: potency is read from the fitted curve at half-maximal effect
Summary of the method: as §4

[18] = A CellTox Green Cytotoxicity Assay to monitor cytotoxicity in HEK293 cells - 16 hour (AID 1224888); also: nearly all actives have a fitted effect of over 35% in size
Summary of the method: as §2

[19] = qHTS RealTime-Glo MT Cell Viability Assay in HepG2 cells - 0 hour (AID 1224889); also: nearly all actives have a fitted effect of over 50% in size
Summary of the method: as §5

[20] = A CellTox Green Cytotoxicity Assay to monitor cytotoxicity in HepG2 cells - 16 hour (AID 1224876); also: nearly all actives have a fitted effect of over 45% in size
Summary of the method: as §6
% is scaled to controls: 0 for no effect and ±100 for the full control effect.

Cn1c([N+](=O)[O-])cnc1COC(N)=O
inactive: Potency [1] | Potency [2] | Potency [3] | Potency [4] | max response [5] 0.779% and 12.4% | Potency [6] | Potency [7] | Potency [8] | Potency [9] | Potency [10] | Potency [11] | Potency [12] | Potency [13] | Potency [14] | Potency [15] | Potency [16] | Potency [17] | Potency [18] | Potency [19]

CC1=C(CC(=O)O)c2cc(F)ccc2/C1=C\c1ccc(S(C)=O)cc1 (stereo not given)
inactive: Potency [1] | Potency [2] | Potency [3] | Potency [4] | max response [5] 14% and 12.3% | Potency [6] | Potency [7] | Potency [8] | Potency [9] | Potency [10] | Potency [11] | Potency [13] | Potency [14] | Potency [15] | Potency [16] | Potency [17] | Potency [18] | Potency [19]

O=C(O)c1cc(-c2ccccc2)nc2ccccc12
inactive: Potency [1] | Potency [2] | Potency [3] | Potency [4] | max response [5] -1.75% and 4.47% | Potency [6] | Potency [20] | Potency [7] | Potency [8] | Potency [10] | Potency [12] | Potency [13] | Potency [14] | Potency [15] | Potency [16] | Potency [17] | Potency [18] | Potency [19]

CC1(C)CC(N=C=O)CC(C)(CN=C=O)C1 (stereo not given)
inactive: Potency [1] | Potency [2] | Potency [3] | Potency [4] | max response [5] 8.76% and 2.25% | Potency [6] | Potency [7] | Potency [8] | Potency [9] | Potency [10] | Potency [13] | Potency [14] | Potency [15] | Potency [16] | Potency [17] | Potency [18]

C=C1C2CCC(C2)C1(C)C (stereo not given)
inactive: Potency [1] | Potency [2] | Potency [3] | Potency [4] | max response [5] -3.35% and 5.02% | Potency [6] | Potency [20] | Potency [7] | Potency [8] | Potency [10] | Potency [13] | Potency [14] | Potency [15] | Potency [16] | Potency [17] | Potency [18]

Oc1ccc2ccccc2c1
inactive: Potency [1] | Potency [2] | Potency [3] | Potency [4] | max response [5] 17.4% and 0.276% | Potency [6] | Potency [7] | Potency [8] | Potency [9] | Potency [10] | Potency [13] | Potency [14] | Potency [15] | Potency [16] | Potency [17] | Potency [18] | Potency [19]

ClC1=C(Cl)C(Cl)(Cl)C(Cl)=C1Cl
inactive: Potency [1] | Potency [4] | Potency [7] | Potency [8] | Potency [10] | Potency [12] | Potency [13] | Potency [14] | Potency [15] | Potency [17] | Potency [18]
active: Potency [2] 12.4 µM and 34.7 µM | Potency [5] 34.9 µM | Potency [6] 38.9 µM | Potency [9] 22 µM | Potency [11] 17.5 µM and 34.7 µM

COC(=O)Nc1nc2ccc(Sc3ccccc3)cc2[nH]1
inactive: Potency [1] | Potency [4] | Potency [6] | Potency [7] | Potency [10] | Potency [11] | Potency [12] | Potency [14] | Potency [15] | Potency [18] | Potency [19]
inactive and 10.7 µM (active): Potency [8]
active: Potency [2] 21.3 µM | Potency [3] 1.38 µM and 1.9 µM | Potency [5] 616 nM and 848 nM | Potency [9] 1.55 µM and 848 nM | Potency [13] 2.19 µM and 952 nM | Potency [16] 871 nM and 952 nM | Potency [17] 1.74 µM and 2.13 µM

CCCCCCOC(C)=O
inactive: Potency [1] | Potency [2] | Potency [3] | Potency [4] | max response [5] 0.539% and -29.1% | Potency [6] | Potency [20] | Potency [7] | Potency [8] | Potency [10] | Potency [12] | Potency [13] | Potency [14] | Potency [15] | Potency [16] | Potency [17] | Potency [18] | Potency [19]

CCC(=O)O
inactive: Potency [1] | Potency [2] | Potency [3] | Potency [4] | max response [5] 12.8% and 8.4% and 13% | Potency [6] | Potency [20] | Potency [7] | Potency [8] | Potency [10] | Potency [12] | Potency [13] | Potency [14] | Potency [15] | Potency [16] | Potency [17] | Potency [18] | Potency [19]

CC(C)NCC(O)COc1cccc2ccccc12 (stereo not given)
inactive: Potency [1] | Potency [2] | Potency [3] | Potency [4] | Potency [6] | Potency [20] | Potency [7] | Potency [8] | Potency [10] | Potency [14] | Potency [15] | Potency [16] | Potency [17] | Potency [18]

Cc1cc(O)c2c(c1)C(=O)c1cc(O)cc(O)c1C2=O
inactive: Potency [1] | Potency [2] | Potency [3] | Potency [4] | Potency [6] | Potency [7] | Potency [8] | Potency [9] | Potency [10] | Potency [12] | Potency [13] | Potency [14] | Potency [15] | Potency [17] | Potency [18] | Potency [19]
